PubChem BioAssay AID504333 (National Center for Advancing Translational Sciences (NCATS), 2011)
Among all 360,000 compounds or so, about 16,000 (4.4%) were called active. Not shown: some 9% with an inconclusive outcome. The call rests on the fitted dose curve; in most records, active means well fitted inhibition curve with a large enough effect; inconclusive means small, poorly fitted or top-dose-only effect; inactive means no such curve, though single readings can be large or run the other way. What follows is part of a selection rich in actives, with near analogues and random picks from the rest.

target: Bromodomain adjacent to zinc finger domain protein 2B (Homo sapiens) (UniProt Q9UIF8); assay: qHTS Assay for Inhibitors of BAZ2B; conditions: AlphaScreen BAZ2B-H3K14Ac peptide displacement; series mostly up to 114 µM; activity change, negative = inhibition: at the top concentration; further: nearly all actives have a fitted effect of over 60% in size
Sequence (Q9UIF8 whole entry, looked up, the tested form may be a part): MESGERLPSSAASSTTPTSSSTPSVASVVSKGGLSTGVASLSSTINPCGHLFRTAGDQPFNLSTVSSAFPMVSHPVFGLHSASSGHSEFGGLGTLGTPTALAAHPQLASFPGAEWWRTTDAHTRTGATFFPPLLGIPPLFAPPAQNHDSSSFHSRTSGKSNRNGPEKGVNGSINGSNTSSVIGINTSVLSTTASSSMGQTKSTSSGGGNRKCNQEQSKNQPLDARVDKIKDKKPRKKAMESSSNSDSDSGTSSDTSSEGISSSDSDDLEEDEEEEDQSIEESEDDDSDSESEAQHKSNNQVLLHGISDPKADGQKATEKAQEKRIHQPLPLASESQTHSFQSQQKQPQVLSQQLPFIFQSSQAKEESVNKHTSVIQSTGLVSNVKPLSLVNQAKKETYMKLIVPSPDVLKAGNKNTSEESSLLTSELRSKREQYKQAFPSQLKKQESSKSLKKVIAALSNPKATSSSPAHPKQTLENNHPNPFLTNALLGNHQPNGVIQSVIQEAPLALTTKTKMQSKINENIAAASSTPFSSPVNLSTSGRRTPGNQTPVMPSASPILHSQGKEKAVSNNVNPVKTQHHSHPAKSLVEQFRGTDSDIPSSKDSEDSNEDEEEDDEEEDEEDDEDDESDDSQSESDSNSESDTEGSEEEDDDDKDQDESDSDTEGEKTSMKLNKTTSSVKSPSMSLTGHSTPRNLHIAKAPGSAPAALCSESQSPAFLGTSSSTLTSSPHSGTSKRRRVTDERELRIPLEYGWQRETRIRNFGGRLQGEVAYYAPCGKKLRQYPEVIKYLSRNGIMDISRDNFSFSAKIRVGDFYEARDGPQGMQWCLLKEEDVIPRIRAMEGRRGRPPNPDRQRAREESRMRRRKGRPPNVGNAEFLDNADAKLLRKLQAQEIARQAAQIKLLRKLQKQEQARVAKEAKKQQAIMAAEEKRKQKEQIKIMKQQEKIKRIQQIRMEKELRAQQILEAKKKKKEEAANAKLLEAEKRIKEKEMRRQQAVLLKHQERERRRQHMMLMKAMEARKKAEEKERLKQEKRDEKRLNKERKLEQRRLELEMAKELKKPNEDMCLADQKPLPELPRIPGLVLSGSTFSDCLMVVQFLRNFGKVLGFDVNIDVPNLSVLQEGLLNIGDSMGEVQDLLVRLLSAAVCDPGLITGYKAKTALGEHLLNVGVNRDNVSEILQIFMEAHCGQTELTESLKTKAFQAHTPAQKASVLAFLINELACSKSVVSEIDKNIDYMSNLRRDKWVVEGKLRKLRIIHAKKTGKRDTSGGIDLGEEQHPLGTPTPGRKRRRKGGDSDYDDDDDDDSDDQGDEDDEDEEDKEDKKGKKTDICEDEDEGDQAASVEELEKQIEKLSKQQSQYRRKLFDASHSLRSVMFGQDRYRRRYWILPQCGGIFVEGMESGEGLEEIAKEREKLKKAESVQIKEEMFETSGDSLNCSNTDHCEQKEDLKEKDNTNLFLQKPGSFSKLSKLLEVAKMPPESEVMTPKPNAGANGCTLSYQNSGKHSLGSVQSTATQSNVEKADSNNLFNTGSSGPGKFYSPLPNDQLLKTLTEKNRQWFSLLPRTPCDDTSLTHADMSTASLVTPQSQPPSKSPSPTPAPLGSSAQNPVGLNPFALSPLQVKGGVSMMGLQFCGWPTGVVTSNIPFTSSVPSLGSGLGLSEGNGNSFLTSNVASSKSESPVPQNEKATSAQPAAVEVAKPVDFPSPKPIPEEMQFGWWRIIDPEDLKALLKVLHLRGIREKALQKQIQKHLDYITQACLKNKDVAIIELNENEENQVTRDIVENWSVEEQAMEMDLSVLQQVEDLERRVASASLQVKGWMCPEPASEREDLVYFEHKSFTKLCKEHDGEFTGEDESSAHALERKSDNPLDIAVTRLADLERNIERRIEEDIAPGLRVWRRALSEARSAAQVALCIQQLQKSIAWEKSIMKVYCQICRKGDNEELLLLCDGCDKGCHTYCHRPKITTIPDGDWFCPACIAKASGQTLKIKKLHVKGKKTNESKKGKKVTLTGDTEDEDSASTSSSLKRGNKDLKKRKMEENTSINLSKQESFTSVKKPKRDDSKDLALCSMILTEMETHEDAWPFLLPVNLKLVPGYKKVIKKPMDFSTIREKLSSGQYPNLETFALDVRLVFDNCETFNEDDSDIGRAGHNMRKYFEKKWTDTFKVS
Outline: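 Compounds, titrated to a top concentration of 110 uM, were incubated 30 min at room temperature with preformed BAZ2B/acetyl-K14 H3 peptide complex (50 nM each). Proximity signal was measured by AlphaScreen after 20 min with beads.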
On the % scale 0 is the no-effect control and ±100 the full control effect; potency means the concentration at half of the fitted maximal effect.

Activity change, negative = inhibition, inactive:
CC(=O)Nc1cccc(-c2csc(Nc3cccc(C)n3)n2)c1 -4.54%
Cc1ccc2sc(N(Cc3cccnc3)C(=O)C3COc4ccccc4O3)nc2c1C (stereo not drawn) -2.8%
CC(=O)c1ccc(NC(=O)CSc2nnc(NC(=O)Nc3ccccc3)s2)cc1 7.08%
O=C(COc1ccccc1)NCc1ccc2c(c1)CCN2C(=O)c1ccc(F)cc1 -11.4%
S=c1[nH]nc(COc2ccccc2)n1-c1ccccc1 -0.261%
Nc1cc(N)nc(SCc2ccc(Cl)cc2)n1 -2.43%
O=C(c1ccco1)N1CCN=C1SCc1cccc(Cl)c1 -1.87%
CC(=O)Nc1cc(C(=O)NCc2ccc(F)cc2)ccc1Sc1ccc(F)cc1 -0.997%
Cc1ccc(C(=O)Nc2ccccc2F)cc1S(=O)(=O)N1CCOCC1 0.786%
CC1=C(C(=O)OCC(C)C)C(c2ccc(OCc3ccccc3)cc2)N2C(=O)CCSC2=N1 (stereo not drawn) -11.9%
CC(C)(C)c1ccc(S(=O)(=O)N2CCN(C(=O)c3cc(-c4ccc(Br)cc4)n[nH]3)CC2)cc1 -6.78%
COc1cccc(C(=O)NNS(=O)(=O)c2ccc(F)cc2)c1 8.36% [at 0.457 µM]
O=C(C1=C(O)C(=O)N(Cc2ccccc2)C1c1ccco1)c1ccco1 (stereo not drawn) -32.8%
O=C(Nc1ccc(Br)cc1)c1ccc(Br)c(S(=O)(=O)NCc2ccccc2)c1 -1.45%
COc1ccc(N2CCN(c3ccc([N+](=O)[O-])nc3)CC2)cc1 11.5%
O=C(NCc1ccccc1)c1ccc2c(c1)nc1n2CCCCC1 7.55%
N#Cc1c(NC(=O)CSc2nc3ccccc3c(=O)n2Cc2ccco2)sc2c1CCCC2 -4.51%
COc1ccc(-c2nc(Cn3c(=O)cc(C)c4c(C)nn(-c5ccccc5)c43)c(C)o2)cc1OC 15.4%
COc1ccc(Cl)cc1NC(=O)Cn1c(=O)c2ccccc2n2nncc12 -22.9%
COC(=O)CCCC1=CC2=CC(=O)C(C)(OC(=O)c3cccs3)C(=O)C2=CN1CC(C)C (stereo not drawn) -15.3%
CCOC(=O)c1c(NC(C)=O)c2c3c(sc2n1Cc1c(C)cc(C)cc1C)CCCC3 0.347%
Cc1ccc(C(=O)Nc2cc3c(cc2N2CCCC2)n(C)c(=O)c(=O)n3C)cc1 -21.3%
Cn1c(=O)c2c(nc(SCC(=O)Nc3ccc(F)cc3)n2Cc2ccc(Cl)cc2)n(C)c1=O 2.76%
CCOC(=O)N1CCc2c(sc3c2c(=O)n(Cc2ccccc2)c(=O)n3CC(=O)Nc2cccc(C)c2)C1 3.88%
Cc1nn2c(=O)cc(COC(=O)CNC(=O)c3ccc(F)cc3)nc2s1 -23.7%
O=C(CCn1c(=O)c2sccc2n(Cc2ccc(F)cc2)c1=O)NCc1ccc2c(c1)OCO2 -21.3%
CCN1C(=O)c2ccccc2S(=O)c2ccc(C(=O)NCc3ccc(F)cc3)cc21 (stereo not drawn) -14.5%
CSc1nn(Cc2cccc(C)c2)c(N)c1S(=O)(=O)c1ccccc1 22.9%
CCC1CCCCN1S(=O)(=O)c1ccc(NC(=O)c2cc(=O)c3ccccc3o2)cc1 (stereo not drawn) -2.23%
CCOc1ccccc1NC(=O)CN1CCCN(Cc2cccc(Cl)c2)S1(=O)=O -0.932%
CC1CCN(S(=O)(=O)c2nnc(NC(=O)COc3ccccc3F)s2)CC1 0.509%
CC(=O)Nc1ccc(/C=C/C(=O)c2ccccc2)cc1 -0.126%
COC(=O)CCNc1ccc2c(c1)OCCO2 6.99%
COc1ccc(/C=C(/CC(=O)Nc2ccc(C)cc2)c2nc3ccccc3s2)cc1 -6.12%
N#Cc1ccc(CSc2nnc3ccccn23)cc1 -0.806%
O/N=C1\CC2(Cc3nonc31)OCCO2 11.3%
Cc1cc(C)c(NC(=O)CN2CCCCCC2)c(C)c1 -4.99%
Cc1cc(C)cc(-n2c(SCC(=O)NCC3CCCO3)nc3c([nH]c4ccccc43)c2=O)c1 (stereo not drawn) -1.42%
COc1ccccc1N1CCN(C2C(=O)c3ccccc3N2C(C)=O)CC1 (stereo not drawn) -23.9%
CCC(C(=O)Nc1cccc(Cl)c1C)n1nc(-c2ccc(C)cc2)ccc1=O (stereo not drawn) -22.7%
COc1ccc(CCNC(=O)NS(=O)(=O)c2ccc(C)cc2)cc1OC -5.09%
COC(=O)CCCC1=CC2=CC(=O)C(C)(OC(=O)c3cccs3)C(=O)C2=CN1CC1CC1 (stereo not drawn) -30.3%
COC(=O)c1ccc(NC(=O)CCc2c(C)nn(-c3ccc(N4CCCC4)nn3)c2C)cc1 -25.5%
Cc1cccc(C2C3=C(CCCC3=O)N=C3c4ccccc4C(=O)C32)c1 (stereo not drawn) -38.9%
O=C(Cc1ccc([N+](=O)[O-])cc1)N/N=C/c1ccco1 1.38%
Cc1cccc(N2CCN(C(=O)c3cc4c(=O)oc5ccccc5c4s3)CC2C)c1 (stereo not drawn) -9.52%
O=C(NCc1ccc(Cl)cc1)NCc1ccc(Cl)cc1 -10.7%
Cc1cc(NC(=O)CSc2nnnn2-c2ccc(F)cc2)no1 4.09%
CC1CCN(S(=O)(=O)c2ccc3c(c2)N(CC(=O)NCCc2ccccc2)C(=O)CO3)CC1 -21.3%
COc1ccc(-c2cccc(NS(=O)(=O)c3cc(C)c(OC)c(C)c3C)c2)nn1 -32%
COc1cc(/C=N/NC(=O)c2cc(C)n(-c3ccc(F)cc3)c2C)cc(OC)c1O -35.5%
COc1ccc(Cl)cc1NC(=O)C(C)Sc1nc2c(c(=O)[nH]1)CCCC2 (stereo not drawn) -2.65%
COc1ccc(NC(=O)CSC2=Nc3ccccc3C3=NC(CC(=O)NCc4ccccc4OC)C(=O)N23)cc1Cl (stereo not drawn) 3.52%
Cc1ccc(OCCCC(=O)N2CCOCC2)c(C)c1 -3.15%
COc1cc(/C=N/NC(=O)c2ccc(N3CCCC3=O)cc2)ccc1O -3.64%
Cc1ccccc1CN1CCC(CNC(=O)c2c(C)oc3ncnc(N4CCCCC4)c23)CC1 1.59% [at 57.1 µM]
CCOC(=O)c1ccc(NC(=O)C2CC(=O)N(c3ccc(C(C)C)cc3)C2)cc1 (stereo not drawn) -1.68%
CCCn1c(=N)c(C(=O)NCc2ccccc2)cc2c(=O)n3cccc(C)c3nc21 10.7%
O=[N+]([O-])c1ccc(N2CCN(CC(O)COc3ccccc3)CC2)cc1 (stereo not drawn) -36.5%
Cc1c(Cl)cccc1NC(=O)CCS(=O)(=O)c1ccc2c(c1)oc(=O)n2C 5.14% [at 57.1 µM]
Cc1cc(C)cc(NC(=S)NCc2ccc(F)cc2)c1 -0.9%
COc1cc(C(=O)N(Cc2ccc(C(C)C)cc2)C2CCS(=O)(=O)C2)cc(OC)c1OC (stereo not drawn) 2.98%
COc1ccc(CCNC(=O)CCCCn2c(=O)c3ccccc3n(Cc3ccccc3)c2=O)cc1OC 0.11%
Cc1ccc2ncc(C(=O)Nc3ccc(OC(F)(F)F)cc3)c(=O)n2c1 2.09%
Cc1cccc(C2CC(=O)Oc3c2c(=O)n(C)c2ccccc32)c1 (stereo not drawn) -12.8%
Cc1cc(-c2ccc(C)c(S(=O)(=O)N3c4ccccc4CC3C)c2)on1 (stereo not drawn) 12.6%
CCC(CC)C(=O)N1CCc2cc(OC)c(OC)cc2C1COc1ccc(F)cc1 (stereo not drawn) -21.4%
Cc1cccc(N2CCN(S(=O)(=O)c3ccc4[nH]c5c(c4c3)CCCCC5)CC2)c1C -8.85% [at 57.1 µM]
O=C(NCc1ccccc1Cl)C1CCN(S(=O)(=O)c2cccc3nonc23)CC1 -4.18%
Cc1cc(C(=O)Nc2cccc(C(F)(F)F)c2)c2c(C)nn(-c3cccc(F)c3)c2n1 18% [at 57.1 µM]
CCOC(=O)COc1cc(OCC(=O)OCC)c2c(=O)cc(-c3ccccc3)oc2c1 3.07%
Cc1cccc(CC(=O)N2CC(=O)Nc3ccc(F)cc3C2c2ccccc2)c1 (stereo not drawn) -14.3%
CCc1nc2ccc(C(=O)N3CCN(c4cc(Cl)ccc4C)CC3)cc2nc1CC -3.97%
COc1ccc(-c2nc(CN3CCC(C(=O)NCCN(CC(C)C)CC(C)C)CC3)c(C)o2)cc1OC -14.9%
CCCN(CCC)C(=O)C1CCCN(c2ncnc3c2nc2n3CCCCC2)C1 (stereo not drawn) 0.133%
CCCCOC(=O)/C(C#N)=C/c1ccc(-c2cccc(C(F)(F)F)c2)o1 -15.6%
Cc1ccc(CNC(=O)CCc2c(C)nc3c(c(C)nn3-c3ccccc3)c2C)cc1 -0.737%
O=C(CN1CCN(S(=O)(=O)c2ccc(F)cc2)CC1)Nc1ccccc1F 3.45%

Potency, active:
CCCn1c(NCc2ccc(N(CC)CC)cc2)nc2ccccc21 39.8 µM
Clc1c(OCCCn2ccnc2)ccc2ccccc12 39.8 µM
COc1ccc(CCNCc2c(-c3ccccc3)n(C)c3ccccc23)cc1 50.1 µM
Cc1cc2c(cc3c(SCc4cccc(Cl)c4)nnc(C)n32)o1 25.1 µM
CN(C)S(=O)(=O)c1cccc(-c2nn(-c3ccccc3)cc2/C=C2\SC(=S)N(CC(=O)O)C2=O)c1 50.1 µM
CC(O)CNCCOc1cccc(Oc2ccccc2)c1 (stereo not drawn) 50.1 µM
C[n+]1ccc(/C=C/c2c[nH]c3ccccc23)cc1 44.7 µM
CCOc1ccccc1NC(=O)Cc1cccs1 50.1 µM
COc1ccccc1OCCNCC(O)COc1cccc2[nH]c3ccccc3c12 (stereo not drawn) 39.8 µM
Cc1ccn2cc(-c3nonc3C)cc2c1 56.2 µM
CN(C)c1ccc(C(CNC(=O)c2ccc(F)cc2)c2c[nH]c3ccccc23)cc1 (stereo not drawn) 12.6 µM
CCOc1cc(-c2nnc(SCC(=O)NC3CCCCC3)nc2-c2ccc(OC)c(OCC)c2)ccc1OC 79.4 µM
OC(CNCCc1ccc(Cl)cc1Cl)COc1ccccc1 (stereo not drawn) 70.8 µM
COCCNC(=S)N1CCN(C)CC1 39.8 µM
COc1ccc(-c2nc3n(c2Br)CCC3)cc1 50.1 µM
CCOC(=O)C1=C(c2ccc(OC)cc2)C(=O)c2ccccc2C1=O 20 µM
O=C(NCCCNCc1ccccc1)c1ccc(/C=N/O)nc1 50.1 µM
Cc1ccsc1C(=O)NCCc1ccco1 56.2 µM
Cc1ccc(-c2nc(SCc3ccc(Br)cc3)n3[nH]c(=O)cc3n2)cc1 79.4 µM
CC(C)(C)OC(=O)NCCCCCNC(=O)c1[nH]cnc1C(=O)Nc1nccs1 31.6 µM
